In PubChem BioAssay (EPA / NIEHS) one finds outcome and AC50 data, which are given here for 40 molecules.

Structures are written as SMILES. The source made the active and inactive calls. The calls were made as follows: active = hit-call score of the fitted dose curve at least 0.9, where 1 is the maximum; inactive = score below 0.9.

The test in a line: ATG_GRE_CIS: Attagene CIS-FACTORIAL HepG2 Assay for human Glucocorticoid Response Elements (GRE) (AID 2282947). Conditions: HepG2 GRE cis-reporter, Attagene multiplex mRNA; actives raise or lower the signal. As to the method: ATG_CIS is a cell-based, multiplexed-readout assay that uses HepG2, a human liver cell line, with measurements taken at 24 hours after chemical dosing in a 24-well plate.ATG_GRE_CIS is one of 52 assay component(s) measured or calculated from the ATG_CIS assay. It is designed to make measurements of mRNA induction, a form of inducible reporter, as detected with fluorescence intensity signals by Reverse transcription polymerase chain reaction (RT-PCR) and Capillary electrophoresis technology.Data from the assay component ATG_GRE_CIS was analyzed into 1 assay endpoint. This assay endpoint, ATG_GRE_CIS, was analyzed with bidirectional fitting relative to DMSO as the negative control and baseline of activity. Using a type of inducible reporter, measures of mRNA for gain or loss-of-signal activity can be used to understand the reporter gene at the transcription factor-level as they relate to the gene NR3C1. Furthermore, this assay endpoint can be referred to as a primary readout, because this assay has produced multiple assay endpoints where this one serves a reporter gene function. To generalize the intended target to other relatable targets, this assay endpoint is annotated to the nuclear receptor intended target family, where the subfamily is steroidal.
Human liver HepG2 cells are transiently transfected with multiple reporter transcription units (MRTUs) in 6-well plates using FuGene 6 reagent (Roche; 3 ml FuGene/1 mg DNA). The MRTU constructs are regulated by a cis-regulating element (promoter). […] A major difference between the CIS and TRANS system is that in CIS activities of endogenous TFs are measured, whereas the TRANS assay evaluates changes in activities of exogenous, chimeric NR-Gal4 proteins. […] At the end of 24 hour incubation, total RNA was isolated using TriZol reagent (Invitrogen). The isolated RNA is then reverse-transcribed using oligo(dT) primer and Mo-MLV reverse transcriptase (Invitrogen) with DNAse I (Ambion) treatment for 30 min. The one-tenth of the produced cDNA was amplified by PCR using Taq DNA polymerase (Invitrogen) and two reporter sequence-specific primers. The PCR products were fluorescently labeled by primer extension with 6-arboxyfluorescein (6-FAM) 5'-labeled reporter sequence-specific primer (2 min at 95 C, 20 s at 68 C and 10 min at 72 C) and these products were digested with 5U of HpaI (New England Biolabs) for 2h at 37 C. The fragments were purified using Qiaquick PCR columns (Qiagen), analyzed on an ABI 3130xL genetic analyzer (Applied Biosystems) with peak positions identified by using a set of X-rhodamine (ROX)-labeled MapMarker1000 molecular weight standards (BioVentures). The raw capillary electrophoresis data was processed using Attagraph software (Attagene).
Consider `Cc1ccc(C=O)cc1`, for which the molecule was called inactive. As for `C=CC(=O)OCCn1c(=O)n(CCOC(=O)C=C)c(=O)n(CCOC(=O)C=C)c1=O`, the AC50 is 33.4 µM (active).

Turning to `BrC1CCC(Br)C(Br)CCC(Br)C(Br)CCC1Br` (stereo not given), the call was inactive. Consider `CCCCOCCOCCSC#N`, for which the call was inactive. The same measure, in the same setting: for `COc1cc(C=O)ccc1OC(=O)C(C)C` the value was “inactive”; for `Cc1ccc(C(=O)O)o1`, “inactive”. In the case of `NC(=O)c1ccccc1Cl`, the result was inactive.

On to `Cc1ccc2sc3cccc(C)c3c2c1`, for which the outcome was inactive. On the same count and under the same terms, to `CCN(CC)c1ccc(C(=C2C=CC(=[N+](CC)CC)C=C2)c2ccc(S(=O)(=O)O)cc2S(=O)(=O)[O-])cc1` belongs “inactive”. The same measure, in the same setting: for `CCCCC/C=C/C=C/C=O` the value was “inactive”; for `CCCCNC(=O)NS(=O)(=O)c1ccc(C)cc1`, “inactive”. Same read-out and setting: to `CCCc1ccccc1O` belongs “inactive”; to `CCCC1CCC(=O)O1` (stereo not given), “inactive”. For the molecule `O=C1CCc2ccccc2O1`, the call was inactive. Regarding `c1cc(C(c2ccc(OCC3CO3)cc2)c2ccc(OCC3CO3)cc2)ccc1OCC1CO1` (stereo not given), the molecule was called inactive. On the same count and under the same terms, to `CCOC(=S)SSC(=S)OCC` belongs “inactive”. Regarding `O=C1OC2(c3cc(Br)c(O)c(Br)c3Oc3c2cc(Br)c(O)c3Br)c2c(Cl)c(Cl)c(Cl)c(Cl)c21`, the result was inactive.

In the case of `Cc1ccc2ccccc2n1`, the molecule was called inactive.

As for `COC(C(=O)O)c1ccccc1` (stereo not given), the molecule was classed as inactive. Still for that read-out and setting: to `C/C=C(\C)C(=O)OCc1ccccc1` belongs “inactive”; to `NCCOCCO`, “inactive”. Regarding `COc1ccc(Nc2ccccc2)c(C)c1`, the molecule was called inactive. The same measure, in the same setting: for `OCCOCCOCCOCCO` the value was “inactive”; for `CCCCCCC#CC(=O)OC`, “inactive”; for `Cc1c(Cl)c(=O)oc2cc(O)ccc12`, “inactive”. For the molecule `COc1cc2ncnc(Nc3cccc(Cl)c3)c2cc1OC`, the molecule was classed as inactive. Same read-out and setting: to `O=C(Nc1ccccc1)c1cc([N+](=O)[O-])ccc1Cl` belongs “inactive”; to `CCCCCCCCCCCCN`, “inactive”. On the same count and under the same terms, for `CC(C)c1ccc(C(C)C)cc1` the value was “inactive”. Still for that read-out and setting: to `OC[C@H]1O[C@H](O[C@]2(CCl)O[C@H](CCl)[C@@H](O)[C@@H]2O)[C@H](O)[C@@H](O)[C@H]1Cl` belongs “inactive”; to `CC(C)(C)NC(N)=O`, “inactive”; to `C=COCCOCCOCCOC=C`, “inactive”. As for `CCCCCCOC(=O)CC`, the call was inactive. Still for that read-out and setting: to `Nc1cc([N+](=O)[O-])ccc1O` belongs “inactive”. `C[C@H]1C[C@@H]2[C@H]([C@@H](O)C[C@@]3(C)[C@H]2CC[C@]3(O)C(=O)CO)[C@@]2(C)C=CC(=O)C=C12`: the AC50 was 0.151 µM (active). Consider `C=CCOC(=O)CCC1CCCCC1`, for which the call was inactive. As for `CC(C)(N)CO`, the outcome was inactive. On to `O=C(O)CN(CCN(CC(=O)O)CC(=O)O)CCN(CC(=O)O)CC(=O)O`, for which the result was inactive. Still for that read-out and setting: to `CCCCCCCCCCN` belongs “inactive”; to `O=S(=O)(O)c1ccc(O)c2ncccc12`, “inactive”.
